# Laboratory results reported in PubChem BioAssay.
# Active and inactive are the calls of the source. Unless noted, no rule for the calls is given here.
# Assays:
# [1] = resazurin metabolic signal in HepG2 cells – cell-based, resazurin fluorescence, 24 h, PK04 Diversity Set, profiling panel (AID 1172); details: HepG2 viability, higher = more signal; also: test concentration not given here
# [2] = budding yeast growth changes without added modifier – OD600, strain BY4716, 24 h, basal condition, primary screen (AID 1173); details: S. cerevisiae BY4716 growth, OD600, 24 h; higher = more signal, called active from +8 up or from −8 down
# [3] = viability profiling in MM1S myeloma cells – cell-based, resazurin fluorescence, basal, 24 h, PK04 Diversity Set, profiling panel (AID 1174); details: higher = more signal, called active from +8 up or from −8 down;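 also: MM1S multiple myeloma cell line; test concentration not given here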
# [4] = biological target: Dihydroorotate dehydrogenase (quinone), mitochondrial (Plasmodium falciparum (isolate 3D7)) (UniProt Q08210); experiment: inhibition of P. falciparum DHODH – biochemical, C-terminal His tag, absorbance 600 nm, primary screen (AID 1175); details: PfDHODH enzyme, DCIP absorbance 600 nm; higher = more signal, called active from +8 up or from −8 down;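 also: recombinant parasite enzyme with a five histidine tag at its C terminus; test concentration not given here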
# [5] = inhibition of PAO1 biofilm formation – strain PAO1, LB-PBS medium, absorbance 600 nm, primary screen (AID 1176); also: test concentration not given here; details: P. aeruginosa PAO1 growth/biofilm, A600, 12 h; higher = more signal
# [6] = growth modulation of vineyard yeast isolate – strain RM11-1a, OD600, basal, 24 h, primary screen (AID 1177);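 also: cultures grown under basal conditions with no added stressor; test concentration not given here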; details: S. cerevisiae RM11-1a growth, OD600, 24 h; higher = more signal, called active from +8 up or from −8 down
# [7] = growth of efflux-deficient E. coli DRC39 – strain DRC39, OD650, 24 h, E. coli filamentation inducers, primary screen (AID 1178);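 also: growth measured as culture turbidity by optical density at 650 nm; test concentration not given here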; details: E. coli DRC39 acrAB, higher = more signal, called active from +8 up or from −8 down
# [8] = growth of efflux-deficient E. coli DRC39 – strain DRC39, OD650, 48 h, E. coli filamentation inducers, primary screen (AID 1179);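 also: screen aims at cell division blockers that make cells filament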; details: E. coli DRC39 delta-acrAB growth, higher = more signal, called active from +8 up or from −8 down
# [9] = viability profiling in RPMI8226 myeloma cells – cell-based, resazurin fluorescence, basal, 24 h, PK04 Diversity Set, profiling panel (AID 1180); details: higher = more signal;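 also: RPMI8826 multiple myeloma cell line at 5000 cells per well; test concentration not given here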
# [10] = biological target: E3 ubiquitin-protein ligase XIAP (Homo sapiens) (UniProt P98170); experiment: small molecules binding XIAP protein – biophysical, small-molecule microarray, fluorescence 635 nm, primary screen (AID 1181); details: higher = more signal;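 also: score merges 667 nm emission and signal to noise over triplicate slides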
# E3 ubiquitin-protein ligase XIAP (Homo sapiens), sequence (P98170 whole entry, looked up): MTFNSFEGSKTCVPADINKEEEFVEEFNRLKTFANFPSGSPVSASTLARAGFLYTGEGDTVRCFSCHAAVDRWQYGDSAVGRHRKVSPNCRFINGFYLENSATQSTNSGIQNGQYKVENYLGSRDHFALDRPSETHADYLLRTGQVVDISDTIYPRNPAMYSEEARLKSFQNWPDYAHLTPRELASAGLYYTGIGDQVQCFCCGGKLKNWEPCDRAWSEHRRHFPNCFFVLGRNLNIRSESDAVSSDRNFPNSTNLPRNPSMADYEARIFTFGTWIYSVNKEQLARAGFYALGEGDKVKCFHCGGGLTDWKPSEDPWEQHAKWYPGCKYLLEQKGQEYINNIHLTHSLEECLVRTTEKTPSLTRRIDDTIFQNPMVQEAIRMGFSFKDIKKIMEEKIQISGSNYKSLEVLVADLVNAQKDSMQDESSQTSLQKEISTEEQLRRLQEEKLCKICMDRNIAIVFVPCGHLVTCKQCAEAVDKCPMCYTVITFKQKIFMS
# Dihydroorotate dehydrogenase (quinone), mitochondrial (Plasmodium falciparum (isolate 3D7)), sequence (Q08210 whole entry, looked up): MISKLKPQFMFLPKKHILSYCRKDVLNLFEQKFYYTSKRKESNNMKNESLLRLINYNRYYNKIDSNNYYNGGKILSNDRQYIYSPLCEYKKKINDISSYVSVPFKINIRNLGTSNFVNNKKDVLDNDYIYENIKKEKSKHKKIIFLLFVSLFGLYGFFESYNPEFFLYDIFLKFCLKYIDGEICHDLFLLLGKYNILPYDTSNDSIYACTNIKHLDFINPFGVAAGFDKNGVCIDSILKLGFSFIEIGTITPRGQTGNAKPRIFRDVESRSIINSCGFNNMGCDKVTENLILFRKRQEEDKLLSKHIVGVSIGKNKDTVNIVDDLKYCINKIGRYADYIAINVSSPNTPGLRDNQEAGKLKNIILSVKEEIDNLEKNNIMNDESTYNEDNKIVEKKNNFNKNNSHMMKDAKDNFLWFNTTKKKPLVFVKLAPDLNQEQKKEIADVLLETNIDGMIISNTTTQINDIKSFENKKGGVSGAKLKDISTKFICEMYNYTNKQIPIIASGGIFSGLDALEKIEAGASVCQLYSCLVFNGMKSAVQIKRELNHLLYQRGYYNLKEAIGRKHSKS
SMILES,z-score [1],z-score [2],z-score [3],composite z-score [4],z-score [5],z-score [6],z-score [7],z-score [8],z-score [9],composite z-score [10]
COC(=O)[C@@]1(Cc2ccc(F)cc2)[C@H]2c3cc(C(=O)N4CCCC4)n(Cc4ccccc4)c3C[C@H]2CN1C(=O)c1ccccc1,0.155,1.38 (inactive),-0.874 (inactive),0.335 (inactive),-0.526 (inactive),0.669 (inactive),0.392 (inactive),-0.406 (inactive),-0.922,-0.146
O=C1c2ccccc2[C@](Cc2ccccc2I)(C(=O)NCC(F)(F)F)[C@H](c2ccc(CO)cc2)N1Cc1ccccc1,0.846,-0.895 (inactive),-0.277 (inactive),-0.537 (inactive),-0.0344 (inactive),0.0123 (inactive),0.496 (inactive),1.07 (inactive),0.675,-0.0962
O=C1C[C@@](C(=O)NCc2ccccc2)(c2ccc([N+](=O)[O-])cc2)[C@@H](c2ccc(CO)cc2I)N1C1CCCCC1,-0.327,0.432 (inactive),0.566 (inactive),0.634 (inactive),-0.301 (inactive),1.88 (inactive),0.445 (inactive),-0.0118 (inactive),0.787,-0.115
COc1ccc(C#Cc2ccc3c(c2)[C@]2(C(=O)N3)[C@H](C(N)=O)[C@H]3C(=O)O[C@H](c4ccccc4)[C@H](c4ccccc4)N3[C@@H]2c2ccc(O)cc2)cc1,-0.295,-0.299 (inactive),-4.88 (inactive),0.817 (inactive),1.41 (inactive),1.68 (inactive),0.666 (inactive),0.714 (inactive),-6.43,0.0031
Cc1cc(C)c(C(O)C2C=CC3C(=O)N(c4ccccc4)C(=O)C3N2Nc2ccccc2)c(C)c1 (stereo not given),-0.156,0.439 (inactive),-0.307 (inactive),0.224 (inactive),1.14 (inactive),0.292 (inactive),-0.297 (inactive),0.445 (inactive),-0.0598,0.0542
C[N+](C)(C)CCCCCCNC(=O)[C@@H]1C[C@@H]2C(=O)NCC(=O)N2[C@@H]1c1cccc(OCCO)c1,0.597,-1.33 (inactive),1.26 (inactive),-2.3 (inactive),3.7 (inactive),-0.257 (inactive),-0.858 (inactive),-0.765 (inactive),0.343,0.0192
C=CCNC(=O)[C@H]1[C@@H]2C(=O)O[C@@H](c3ccccc3)[C@@H](c3ccccc3)N2[C@@H](c2ccc(O)cc2)[C@]12C(=O)N(C(=O)OCCOC)c1ccc(C#CC3(O)CCCCCC3)cc12,-0.0051,-0.897 (inactive),0.221 (inactive),0.157 (inactive),0.806 (inactive),2.27 (inactive),0.665 (inactive),0.951 (inactive),0.41,0.0479
COC(=O)[C@@]1(Cc2ccccc2)[C@H]2c3cc(C(=O)N4CCCC4)n(Cc4ccc(OC(F)(F)F)cc4)c3C[C@H]2CN1C(=O)c1ccccc1,-1.22,1.61 (inactive),-2.46 (inactive),0.868 (inactive),0.632 (inactive),1.85 (inactive),-1.22 (inactive),-0.439 (inactive),-2.62,0.131
C=CCOC(=O)[C@H]1[C@@H]2C(=O)O[C@@H](c3ccccc3)[C@@H](c3ccccc3)N2[C@@H](c2ccc(OCCOC(=O)[C@H]3C[C@H]4C(=O)N[C@@H](CCCCN(C)C)C(=O)N4[C@H]3c3ccc(O)cc3)cc2)[C@]12C(=O)Nc1ccccc12,0.569,-2.35 (inactive),0.95 (inactive),0.279 (inactive),-0.723 (inactive),0.719 (inactive),0.172 (inactive),-0.739 (inactive),0.828,0.0425
N#Cc1ccc(NN2C(C(O)c3ccco3)C=CC3C(=O)N(c4ccccc4)C(=O)C32)cc1 (stereo not given),-0.674,-0.36 (inactive),-0.512 (inactive),0.0512 (inactive),1.07 (inactive),0.293 (inactive),-2.14 (inactive),-2.13 (inactive),-0.607,0.0794
COC(=O)[C@@]1(Cc2ccccc2)[C@H]2c3cc(C(=O)N(C)C)n(Cc4ccccn4)c3C[C@H]2CN1C(=O)c1ccccc1,-0.802,1.6 (inactive),-1.33 (inactive),0.611 (inactive),0.964 (inactive),0.781 (inactive),-1.19 (inactive),-0.507 (inactive),-1.26,0.124
CC(C)(C)OC(=O)CC[C@@]1(C(=O)N2CCCCC2)N=C(c2ccc(OCCCO)cc2)O[C@@H]1c1ccccc1N=[N+]=[N-],-0.254,0.601 (inactive),-1.73 (inactive),0.27 (inactive),-0.279 (inactive),0.879 (inactive),0.264 (inactive),1.36 (inactive),-0.408,-0.0474
CC(C)[Si](C#C[Si](C(C)C)(C(C)C)C(C)C)(O[C@H](C)c1cn(Cc2cccc(Cl)c2)nn1)C(C)C,0.205,0.916 (inactive),1.77 (inactive),0.621 (inactive),0.444 (inactive),0.0575 (inactive),2.07 (inactive),1.52 (inactive),1.68,-0.205
COC(=O)[C@@]1(Cc2ccc(OC)cc2)[C@H]2c3cc(C(=O)N4CCCC4)n(Cc4ccc(C)o4)c3C[C@H]2CN1C(=O)c1ccccc1,-6.47,-8.36 (active),-9.97 (active),-1.53 (inactive),0.411 (inactive),-1.57 (inactive),0.0254 (inactive),-0.726 (inactive),-7.27,0.402
C=C(CCCC)/C(=C/C[C@H](OC(=O)c1ccncc1)c1ccc(CO)o1)c1cc(C(=O)OC)ccc1OC,-0.673,-0.756 (inactive),-2.13 (inactive),-3.99 (inactive),0.898 (inactive),-0.145 (inactive),-0.861 (inactive),-0.528 (inactive),-0.963,0.0537
COC(=O)C(CC#Cc1ccc2c(c1)[C@]1(C(=O)N2)[C@H](c2ccc(OCCO)cc2)N2[C@H](c3ccccc3)[C@H](c3ccccc3)OC(=O)[C@H]2[C@@H]1C(=O)O)C(=O)OC,0.669,0.156 (inactive),1.09 (inactive),-16.3 (active),2.28 (inactive),1.48 (inactive),1.29 (inactive),1.33 (inactive),0.749,-0.194
COCCOC(=O)N1C(=O)[C@@]2(c3cc(C#CC4(O)CCCCCC4)ccc31)[C@H](C(=O)N1CCc3cc(OC)c(OC)cc3C1)[C@H]1C(=O)O[C@H](c3ccccc3)[C@H](c3ccccc3)N1[C@@H]2c1ccccc1OCCO,0.032,1.96 (inactive),0.162 (inactive),0.666 (inactive),1.01 (inactive),2.98 (inactive),-0.0554 (inactive),0.585 (inactive),0.793,0.0297
C=CCOC(=O)[C@@H]1[C@H]2C(=O)O[C@H](c3ccccc3)[C@H](c3ccccc3)N2[C@H](c2ccc(OCCOC(=O)[C@@H]3C[C@@H]4C(=O)N5CCC[C@H]5C(=O)N4[C@@H]3c3cccc(OCCO)c3)cc2)[C@@]12C(=O)Nc1ccc(I)cc12,0.586,1.53 (inactive),0.356 (inactive),-0.652 (inactive),1.69 (inactive),2.07 (inactive),0.132 (inactive),-0.63 (inactive),0.281,-0.224
CCCCC=C[C@@H](NC(=O)CCc1ccccc1)c1ccccc1,-1.61,0.927 (inactive),-2.09 (inactive),-0.739 (inactive),1.16 (inactive),0.929 (inactive),-0.0955 (inactive),-0.169 (inactive),-3.6,-0.154
COc1ccc([Si](C)(C)[C@@H]2[C@@H](CC(=O)N(CCO)Cc3ccccc3)O[C@]3(C(=O)N(Cc4ccc(N5CCOC5=O)cc4)c4ccccc43)[C@H]2C)cc1,-1.12,0.613 (inactive),-1.85 (inactive),-0.0014 (inactive),1.77 (inactive),0.953 (inactive),1.16 (inactive),0.307 (inactive),-2.31,-0.0333
C=CC[C@]1(C(=O)NCC(O)CO)N=C(c2ccc(OCCCO)cc2)O[C@H]1c1ccccc1N=[N+]=[N-] (stereo not given in full),0.662,-0.746 (inactive),-0.302 (inactive),1.13 (inactive),0.755 (inactive),0.329 (inactive),0.769 (inactive),-0.579 (inactive),0.245,-0.106
CCCCCCCCCCC(O)C1C=CC2C(=O)NC(=O)C2N1Nc1ccccn1 (stereo not given),-2.19,-10.4 (active),-2.8 (inactive),0.364 (inactive),2.43 (inactive),-5.05 (inactive),-2.29 (inactive),-3.65 (inactive),-1.64,0.0153
CCOC(=O)C[C@H]1[C@H](OC(=O)c2ccc(C(=O)c3ccccc3)cc2)[C@@H](NC(=O)C2CCCCC2)c2cc(OCCCO)ccc2N1C(=O)Cc1ccc(OC)cc1,-0.531,-0.741 (inactive),-0.28 (inactive),-0.085 (inactive),-0.346 (inactive),-0.0363 (inactive),-0.29 (inactive),0.162 (inactive),-0.353,-0.141
CN1C(=O)C2C=CC(C(O)c3cccc4ccccc34)N(NC(=O)OC(C)(C)C)C2C1=O (stereo not given),-1.12,-3.8 (inactive),-0.776 (inactive),-0.878 (inactive),0.378 (inactive),-0.0808 (inactive),-0.555 (inactive),-0.403 (inactive),-0.693,0.156
COc1ccc(C(=O)Nc2ccc(CN3C(=O)[C@]4(O[C@H](CCn5cc([C@H](O)c6ccccc6)nn5)[C@@H]([Si](C)(C)c5ccc(OC)cc5)[C@@H]4C)c4ccccc43)cc2)cc1,-1.34,-0.884 (inactive),-3.17 (inactive),-0.0934 (inactive),1.55 (inactive),1.63 (inactive),0.938 (inactive),0.63 (inactive),-3.24,0.0623
CC(C)(C)OC(=O)CC[C@]1(C(=O)O)COC(c2ccc(OCCCO)cc2)=N1,0.265,0.167 (inactive),-0.249 (inactive),-0.055 (inactive),-0.596 (inactive),0.433 (inactive),-0.341 (inactive),-0.447 (inactive),-0.0624,-0.118
